Compounds with a hit are over-represented: about 2.3% of the library has one in this group of screens.
M1 ag – activates human CHRM1 receptor; 360,000 tested, 0.33% active; CHO-K1 hM1, Fluo-8 calcium fluorescence, agonist mode; 0% DMSO, 100% acetylcholine EC100; AID 588814; activation, % at 3 µM;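 active = activation above the run's mean compound activation plus 3 SD, cut at about 16% in these data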;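 also: peak over basal fluorescence ratio within a 140 s kinetic read after compound addition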
Target sequence (P11229 whole entry, looked up): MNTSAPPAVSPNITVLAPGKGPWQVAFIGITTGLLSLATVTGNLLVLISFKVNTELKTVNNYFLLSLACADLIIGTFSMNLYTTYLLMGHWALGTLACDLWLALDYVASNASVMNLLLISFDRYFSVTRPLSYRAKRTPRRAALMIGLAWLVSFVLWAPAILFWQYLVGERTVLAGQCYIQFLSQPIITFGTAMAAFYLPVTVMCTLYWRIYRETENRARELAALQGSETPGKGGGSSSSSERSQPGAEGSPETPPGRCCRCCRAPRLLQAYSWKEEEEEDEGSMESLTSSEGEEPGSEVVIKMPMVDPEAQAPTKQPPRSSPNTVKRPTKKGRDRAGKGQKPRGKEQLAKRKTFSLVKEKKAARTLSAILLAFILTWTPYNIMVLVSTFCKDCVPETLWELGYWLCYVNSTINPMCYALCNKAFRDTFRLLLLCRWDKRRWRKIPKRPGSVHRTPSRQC
M1 antag – antagonists of human M1 muscarinic receptor; P11229; CHO-K1 hM1, Fluo-8 calcium fluorescence, ACh EC80 antagonist; inhibition, % at 3 µM; 360,000 tested, 1.3% active;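 active = percent inhibition above its own plate's cutoff, namely the mean of that plate's compound wells plus 3 SD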;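 also: peak over basal fluorescence ratio during 140 s after agonist addition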
M1 PAM – human CHRM1 positive allosteric modulation. activation, % at 3 µM. CHO-K1 hM1, Fluo-8 calcium fluorescence, ACh EC20; 0% = ACh EC20, 100% = maximal ACh. P11229. 360,000 tested, 0.088% active; in the data active = activation above about 19%, passing the limit was not always enough
CHO-K1 Ca PAM – M1 PAM counterscreen hit in parental CHO-K1 cells. ATP EC20, Fluo-8 calcium fluorescence; 0% at ATP EC20, 100% at ATP max. activation, % at 3 µM. 360,000 tested, 0.02% active. AID 602247;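 active = activation above the run cutoff, the mean activation of all test compounds plus 3 SD, cut at about 40% in these data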;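 also: peak over basal fluorescence ratio in a 140 s read after ATP addition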
M1 ag parental – nonselective activator or artifact in parental CHO-K1 cells | AID 602248 | activation, % at 3 µM | 360,000 tested, 0.48% active | Fluo-8 calcium fluorescence; scaled to maximal ATP response, vehicle zero; in the data active = activation above about 15%;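 also: untransfected CHO-K1 host cells lacking M1 receptor as counterscreen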
CHO-K1 Ca antag – counter-screen for M1 antagonists: effect in parental CHO-K1 cells | ATP-induced calcium, Fluo-8 fluorescence | inhibition, % at 3 µM | 360,000 tested, 0.6% active | AID 602250;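 active = inhibition above a per-plate cutoff, the plate's mean sample inhibition plus 3 SD, cut at about 24% in these data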
A number is an active result; . = inactive; / = not tested or not shown.

SMILES	M1 ag	M1 antag	M1 PAM	CHO-K1 Ca PAM	M1 ag parental	CHO-K1 Ca antag
O=C(O)/C=C/C(=O)N1CCN(S(=O)(=O)c2cc(C(F)(F)F)ccc2Cl)CC1	.	.	.	.	.	.
CCN(CC)CCCNC(=O)C1c2ccccc2Oc2ccccc21	.	48.6	.	.	.	.
COc1ccccc1-c1nc(-c2ccc(C)nc2OC)no1	.	.	.	.	.	26.0
CCOC(=O)C1CCCN(CCC(=O)Nc2ccc(Br)c(C)c2)C1 (stereo unspecified)	24	.	.	.	.	.
COc1ccc(C2(c3ccc(OC)cc3)NC(=O)N(CC(=O)Nc3ccc(C(N)=O)cc3)C2=O)cc1	.	.	.	.	.	.
COC(=O)[C@]12CCCCC=C1N(Cc1ccccc1)C(=O)[C@H](CC(=O)N1CCC(c3ccccc3)CC1)C2	/	/	/	.	.	.
C[C@H](O)[C@@H]1C(=O)N2CCc3c([nH]c4ccccc34)[C@@H]2C[C@@H]1N(C)C(=O)c1cc(Cl)cc(Cl)c1	.	.	.	.	.	.
Nc1ccn(C2OC(COC(=O)C34CC5CC(CC(C5)C3)C4)C(O)C2O)c(=O)n1 (stereo unspecified)	.	.	.	.	.	.
S=C1N(c2ccccc2)C(c2ccc(Br)cc2)N2CCCN12 (stereo unspecified)	.	100	.	.	.	.
C#CC(=O)CC1(CN(Cc2ccccc2)C(=O)OC(C)(C)C)CCCCC1	.	34	.	.	.	.
COc1ccc(CCNC(=O)c2ccc(CS(=O)(=O)c3ccc(C)cc3)o2)cc1OC	.	.	.	.	.	.
CCOC(=O)C1CCCN(C(=O)c2ccc(S(=O)(=O)N3CCOCC3)cc2)C1 (stereo unspecified)	.	.	.	.	.	.
COc1cc2nc(C3CCC3)nc(N3CCN(c4ccccc4OC)CC3)c2cc1OC	.	66	.	.	.	.
O=C(NC1CCCCC1)C(=O)c1c(-c2ccccc2)[nH]c2ccccc12	.	.	.	.	.	27
Cc1cccc(C(=O)NCC(=O)OCC(=O)c2cc(C)n(CC3CCCO3)c2C)c1 (stereo unspecified)	.	.	.	.	17.3	.
OC(c1cccc(Cl)c1)c1ncc(-c2ccccc2Cl)[nH]1 (stereo unspecified)	.	.	.	.	.	.
Cc1ccc(NC(=O)CSc2nnc(NC3CC3)s2)cc1S(=O)(=O)N1CCOCC1	.	.	.	.	.	.
c1ccc(CC2CCN(C3=Nc4cccc5cccc3c45)CC2)cc1	.	72	.	.	.	.
CCN1CCN(c2ncnc3c2c(-c2ccccc2)cn3-c2ccc(F)cc2)CC1	.	.	.	.	.	.
CN(C)CCNc1nc(-c2ccccc2F)c2sccc2n1	.	69.8	.	.	.	.
COc1ccc(C2(c3ccc(OC)cc3)NC(=O)N(CC(=O)Nc3ccccc3)C2=O)cc1	.	.	.	.	15.5	.
COc1ccccc1-n1nc(C(=O)NCc2ccco2)c2ccccc2c1=O	.	15	.	.	.	.
CCC(=O)N1CCN(c2ccc(NC(=O)COc3ccccc3[N+](=O)[O-])cc2)CC1	.	31	.	.	.	.
CCCC[n+]1ccn(C2=C([O-])c3ccccc3C(=O)/C2=N\S(=O)(=O)c2ccccc2)c1	.	.	.	.	.	.
COc1ccccc1N1CCN(C2=Nc3cccc4cccc2c34)CC1	.	89	.	.	.	.
COc1ccc(N(C)S(=O)(=O)c2cccc(C(=O)NCC(c3ccco3)N3CCCC3)c2)cc1 (stereo unspecified)	.	.	.	.	.	.
Cc1ccc2oc(=O)c3cc(C(=O)NCCCN4CCc5ccccc5C4)sc3c2c1	.	24.9	.	.	.	.
COc1ccc(CCNC(=O)c2ccc(CS(=O)(=O)Cc3ccc(C)cc3)o2)cc1OC	.	.	.	.	15.2	.
Cc1ccc(CCNC(=O)c2ccc(CS(=O)(=O)Cc3ccc(F)cc3)o2)cc1	.	.	.	.	.	.

Compound activity: PubChem, The Scripps Research Institute Molecular Screening Center
